Bioassay records as filed in PubChem.
DT40 TDP1 no CPT: qHTS for Inhibitors of human tyrosyl-DNA phosphodiesterase 1 (TDP1): qHTS in cells in absence of CPT | DT40 Tdp1-/- hTDP1 cells, no CPT, ATP luminescence, 48 h | Potency, µM (titrated, usually from 46.2 µM), for inactives: top-dose activity change, negative = growth inhibition, actives largely listed as inhibitors | hit rate 15% among 420,000; further: nearly all actives have a fitted effect of over 55% in size
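Stably hTDP1-transfected Tdp1-null chicken DT40 cells were treated with library compounds minus camptothecin and grown for at least 48 hr at 37 °C, after which cellular ATP was quantified by luminescence.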
KAT2A inh: GCN5L2 (KAT2A) acetyltransferase inhibition | Potency, µM (top dose mostly 58.9 µM), inactives show at the highest dose activity change, negative = inhibition, most hits filed as inhibitors | GCN5L2 HAT assay, ThioGlo1 CoA-SH fluorescence | hit rate 0.21% among 390,000 | AID 504327
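Free CoA generated was detected with ThioGlo1 (50uM) fluorescence at Ex340nm/Em540nm, read immediately and after 20 min at room temperature. Enzyme, 20 nM in HEPES pH 7.5 buffer, saw compounds 15 min before adding 75uM H3(1-25) peptide and 70uM acetyl-CoA.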
VDR inh: blocks the human vitamin D receptor; hit rate 0.93% among 400,000; VDR-SRC2-3 peptide fluorescence polarization, 2 h; P11473; Potency, µM, for inactives: max response, negative = inhibition, actives largely listed as inhibitors; AID 504847
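Fluorescence polarization assay measuring small-molecule disruption of VDR binding to the coregulator peptide SRC2-3. Compounds were pin-transferred (23 nl) into the reagent mix and incubated 2 h at room temperature before reading.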
TDP1 inh: TDP1 (human) enzyme inhibition; Q9NUW8; recombinant TDP1, AlphaScreen DNA substrate cleavage; Potency, µM (top dose mostly 130 µM), inactives show at the highest dose activity change, negative = inhibition, usual class: inhibitors; hit rate 0.28% among 350,000; AID 485290; further: nearly all actives have a fitted effect of over 40% in size
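Recombinant E. coli-expressed Tdp1 (1 nM) preincubated with compound 15 min at RT, then 5'-biotin/3'-phosphotyrosine-FITC DNA substrate (15 nM) added for 5 min. AlphaScreen beads (10 ug/ml) added, 10 min RT; tyrosine-FITC cleavage read as signal loss.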
TDP1 cell CPT: DT40-hTDP1 cell growth loss with CPT; AID 686979; hit rate 12% among 420,000; Potency, µM (top dose mostly 46.2 µM), for the others: top-dose activity change, negative = growth inhibition, hits mostly inhibitors; chicken DT40 Tdp1-/-;hTDP1 cells + 20 nM CPT, ATP luminescence, 48 h; further: nearly all actives have a fitted effect of over 55% in size
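Chicken DT40 Tdp1-/- cells stably complemented with human TDP1 were seeded at 400 cells/well in medium containing 20 nM camptothecin, exposed to pin-transferred compounds, and grown at 37 °C for at least 48 hr. Viability was read as ATP luminescence.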
PLK1 PBD inh: PLK1 (human) polo-box domain binding inhibition. P53350. Plk1 PBD binding of FITC phosphopeptide, fluorescence polarization. Potency, µM, for the others: max response, negative = inhibition, most hits filed as inhibitors. hit rate 2.8% among 360,000; further: series mostly up to about 57 µM; nearly all actives have a fitted effect of over 65% in size
* marks the source's active call; other numbers are inactive results; ? = inconclusive; . = no result shown. Compounds with a hit are over-represented: about 18% of the library has one in this group of screens. The call rests on the fitted dose curve; in most records, active means well fitted curve in the direction sought with a large enough effect; inconclusive means small, poorly fitted or top-dose-only effect, or another doubt; inactive means no such curve, though single readings can be large; an effect the other way counts as inactive or inconclusive. On the % scale 0 is the no-effect control and ±100 the full control effect; potency means the concentration at half of the fitted maximal effect.

SMILES | DT40 TDP1 no CPT | KAT2A inh | VDR inh | TDP1 inh | TDP1 cell CPT | PLK1 PBD inh
CCOC(=O)C1=C(O)C(=O)NC(c2ccccc2)=C(OCC)C1 | -2.2% | 2.5% | -5.5% | 7.6% | -2.8% | 1.4%
Cc1cccc2c1ncc1c(=O)n(-c3ccccc3)[nH]c12 | 12.2% | -0.2% | 0.0% | . | 0.3% | 0.0%
COc1ccc(NC(=O)/C=C/c2cc(Br)ccc2OC)cc1 | 20.6µM* | ? | -10.6% | 2.0% | ? | -6.6%
CCN(Cc1ccccc1)S(=O)(=O)c1ccc(OC)cc1 | 16.4µM* | -6.8% | -16.3% | . | ? | -0.5%
C[C@]12c3[nH]c4ccccc4c3CCN1C(=O)C(CC(=O)NCCCn1ccnc1)C[C@@H]2C(=O)N1CCOCC1 (stereo partly drawn) | 2.0% | -0.3% | -21.1% | 2.0% | 0.5% | -6.8%
Cc1cc(C)nc(NC(=O)/C=C/c2cccs2)c1 | -2.6% | 0.7% | 2.1% | 3.1% | -11.6% | -2.7%
Cc1ccc(C)c(CN2CCC(CNC(=O)Nc3ccc(C)c(C)c3)CC2)c1 | 14.6µM* | 1.0% | -0.7% | . | ? | -1.8%
C=CCN=C1N[C@@H](c2cccc(C(F)(F)F)c2)C(C(=O)OC)=C(C)N1CC | ? | -3.0% | -4.4% | . | ? | 8.7%
CC1CC(C)CN(S(=O)(=O)c2ccc(C(=O)NCc3ccc4c(c3)OCO4)cc2)C1 (stereo not drawn) | ? | -9.0% | -10.4% | 7.6% | 16.4µM* | -3.8%
Cc1cn(CC(=O)NCCN2CCOCC2)c(=O)[nH]c1=O | 0.5% | . | -17.3% | . | -0.7% | -2.7%
CCOCCC(=O)Nc1ccc2c(c1)c(=O)n(C)n2CC=C(C)C | 2.91µM* | . | . | . | 5.17µM* | -4.6%
Cc1onc(-c2ccccc2)c1C(O)c1ccc(F)cc1 (stereo not drawn) | -4.5% | -16.6% | 15.0% | . | -6.0% | -8.2%
Cc1ccc(/C(O)=C/C(=O)C(=O)NC23CC4CC(CC(C4)C2)C3)cc1 | 13µM* | -9.9% | -28.6% | 9.6% | ? | -9.2%
COCCCNC(=O)C1CCN(c2ncnc3c2nc2n3CCCCC2)CC1 | -1.4% | -7.7% | 0.7% | -2.5% | 14.6% | .
O=C(NCCc1ccc(Cl)cc1)C1CCCN1C(=O)Nc1ccc(F)cc1 (stereo not drawn) | 20.5% | 2.4% | 3.7% | 3.1% | -16.2% | -1.0%
COc1ccc(-c2cnc3c(NC=O)cc(-c4cc(OC)c(OC)c(OC)c4)cn23)cc1OC | 5.17µM* | . | . | . | 6.51µM* | -5.7%
CCCOc1ccc(/C=C/C(=O)OCC(=O)N(C)c2c(N)n(Cc3ccccc3)c(=O)[nH]c2=O)cc1OCC | 16.4µM* | -2.8% | -15.7% | 7.2% | ? | -0.3%
CCOC(=O)c1c(CN2CCCCC2)n(C)c2cc(Br)c(O)cc12 | 9.2µM* | 0.0% | 10.3% | 3.9% | 2.31µM* | 2.7%
COc1ccc(/C=N/NC(=O)c2cccnc2)cc1CSc1ccccn1 | 6.51µM* | -4.0% | -14.7% | . | 6.51µM* | ?
F[B-](F)(F)c1cc2ccccc2s1 | -29.5% | . | 4.9% | . | -23.6% | -0.8%
COc1ccc(CC2SC(=Nc3ccc(F)cc3)NC2=O)cc1 (stereo not drawn) | ? | -8.7% | -22.4% | 5.3% | -7.4% | -5.7%
Cc1cc(C(O)c2ncc(-c3ccc(Oc4ccccc4)cc3)[nH]2)ccc1F (stereo not drawn) | ? | . | . | . | 18.4µM* | -5.4%
Cn1c2c(c(=O)[nH]c1=O)C(c1cccc(O)c1)C1=C(N2)c2ccccc2C1=O (stereo not drawn) | 8.2µM* | -6.0% | 2.4% | -1.8% | 7.31µM* | 3.9%
Cc1cccc(CNc2ncnc3ccc(-c4ccc5c(c4)OCO5)cc23)c1 | 18.4µM* | -13.6% | 6.6% | 3.6% | ? | .
CC(C)c1cccc(-c2csc(C(O)c3cccc(Cl)c3)n2)c1 (stereo not drawn) | 20.6µM* | . | . | . | 23.1µM* | -3.3%
